In PMC7862700, “An all-to-all approach to the identification of sequence-specific readers for epigenetic DNA modifications on cytosine”:

What was measured:
Test in all cases: DAPPL (digital affinity profiling via proximity ligation, sequencing); 10 mM Tris-HCl pH 7.5, 50 mM NaCl, 1 mM DTT, 4% glycerol, room temperature, 30 min; GST-TFs on glutathione beads, 16-mer random dsDNA library, 0.1% formaldehyde crosslink after washing; high values mean tight binding
FLI1 = target: T1, FLI1 (Homo sapiens, UniProt Q01543 1-452); conditions: protein: recombinant; tags: N-terminal GST; dsDNA, one strand shown
T1 sequence: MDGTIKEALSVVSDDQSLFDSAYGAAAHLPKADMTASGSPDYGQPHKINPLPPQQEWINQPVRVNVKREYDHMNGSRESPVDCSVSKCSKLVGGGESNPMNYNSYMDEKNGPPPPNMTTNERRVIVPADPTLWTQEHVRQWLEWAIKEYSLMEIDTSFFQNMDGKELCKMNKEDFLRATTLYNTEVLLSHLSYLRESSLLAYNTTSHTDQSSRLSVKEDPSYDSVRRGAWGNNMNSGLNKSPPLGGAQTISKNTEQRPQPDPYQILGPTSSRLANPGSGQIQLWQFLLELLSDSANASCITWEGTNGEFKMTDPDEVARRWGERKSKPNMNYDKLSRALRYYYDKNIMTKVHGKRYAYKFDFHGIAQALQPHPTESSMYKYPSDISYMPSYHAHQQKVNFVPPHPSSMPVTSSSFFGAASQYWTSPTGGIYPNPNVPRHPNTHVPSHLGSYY
How it was run: (§1)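 After expression in yeast as GST fusions, human transcription factors were bound to glutathione beads, DNA-barcoded and mixed with a tag-only sample. The pools were incubated with 200 nmole of a 16-mer random double-stranded DNA library in Tris/NaCl/DTT/glycerol buffer (30 min, room temperature), washed and crosslinked with 0.1% formaldehyde. Proximity ligation with BsaI/T4 ligase ran for 1 h at 37 °C, before PCR amplification and sequencing on an Illumina NextSeq500. Binding signal is a hexamer's read frequency for a factor divided by its frequency for the tag-only sample.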

ELK1 = target: T2, ELK1 (Homo sapiens, UniProt P19419 1-428); conditions: protein: recombinant; tags: N-terminal GST; dsDNA, one strand shown
T2 sequence: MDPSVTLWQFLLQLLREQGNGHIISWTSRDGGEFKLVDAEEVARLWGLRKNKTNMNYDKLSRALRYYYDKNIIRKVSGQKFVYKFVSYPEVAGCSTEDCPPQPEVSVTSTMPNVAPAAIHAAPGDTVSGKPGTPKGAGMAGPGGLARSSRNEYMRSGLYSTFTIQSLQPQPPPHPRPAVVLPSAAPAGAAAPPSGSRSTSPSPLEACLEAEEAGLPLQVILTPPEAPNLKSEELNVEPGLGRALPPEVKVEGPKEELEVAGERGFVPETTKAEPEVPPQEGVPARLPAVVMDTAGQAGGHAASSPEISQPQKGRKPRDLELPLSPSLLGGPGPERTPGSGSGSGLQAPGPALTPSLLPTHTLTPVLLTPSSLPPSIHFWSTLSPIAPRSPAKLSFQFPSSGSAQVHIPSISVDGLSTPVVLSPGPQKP
How it was run: as §1

GABPA = target: T3, GABPA (Homo sapiens, UniProt Q06546 1-454); conditions: protein: recombinant; tags: N-terminal GST; dsDNA, one strand shown
T3 sequence: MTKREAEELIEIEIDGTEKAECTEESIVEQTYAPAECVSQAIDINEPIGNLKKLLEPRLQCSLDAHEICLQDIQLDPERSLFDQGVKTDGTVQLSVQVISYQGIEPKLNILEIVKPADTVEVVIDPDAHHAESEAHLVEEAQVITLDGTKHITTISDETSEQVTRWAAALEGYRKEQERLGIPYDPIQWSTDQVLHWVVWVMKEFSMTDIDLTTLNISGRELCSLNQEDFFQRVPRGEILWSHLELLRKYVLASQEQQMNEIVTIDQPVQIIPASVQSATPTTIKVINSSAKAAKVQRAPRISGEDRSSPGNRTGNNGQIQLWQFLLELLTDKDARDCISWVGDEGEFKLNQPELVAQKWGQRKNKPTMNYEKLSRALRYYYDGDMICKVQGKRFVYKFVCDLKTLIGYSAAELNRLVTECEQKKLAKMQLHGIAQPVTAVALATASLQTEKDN
How it was run: as §1

ERG = target: T4, ERG (Homo sapiens, UniProt P11308 1-479); conditions: protein: recombinant; tags: N-terminal GST; dsDNA, one strand shown
T4 sequence: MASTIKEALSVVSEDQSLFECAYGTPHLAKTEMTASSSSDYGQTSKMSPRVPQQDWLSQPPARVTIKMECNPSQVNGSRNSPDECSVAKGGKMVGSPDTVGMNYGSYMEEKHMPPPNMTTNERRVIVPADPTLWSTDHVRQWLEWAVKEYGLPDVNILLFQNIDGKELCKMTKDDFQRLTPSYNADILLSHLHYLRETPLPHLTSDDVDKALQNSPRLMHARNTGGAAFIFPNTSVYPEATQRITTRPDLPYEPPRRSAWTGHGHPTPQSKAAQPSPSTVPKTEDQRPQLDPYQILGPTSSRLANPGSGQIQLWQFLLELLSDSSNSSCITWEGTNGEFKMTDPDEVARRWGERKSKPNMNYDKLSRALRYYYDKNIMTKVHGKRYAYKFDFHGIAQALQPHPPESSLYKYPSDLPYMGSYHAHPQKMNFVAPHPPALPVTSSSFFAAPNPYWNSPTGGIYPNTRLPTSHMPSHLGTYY
How it was run: as §1

ELF1 = ELF1 (Homo sapiens, UniProt P32519 1-619); conditions: protein: recombinant; tags: N-terminal GST; dsDNA, one strand shown
How it was run: as §1

EHF = target: T5, EHF (Homo sapiens, UniProt Q9NZC4 1-300); conditions: protein: recombinant; tags: N-terminal GST; dsDNA, one strand shown
T5 sequence: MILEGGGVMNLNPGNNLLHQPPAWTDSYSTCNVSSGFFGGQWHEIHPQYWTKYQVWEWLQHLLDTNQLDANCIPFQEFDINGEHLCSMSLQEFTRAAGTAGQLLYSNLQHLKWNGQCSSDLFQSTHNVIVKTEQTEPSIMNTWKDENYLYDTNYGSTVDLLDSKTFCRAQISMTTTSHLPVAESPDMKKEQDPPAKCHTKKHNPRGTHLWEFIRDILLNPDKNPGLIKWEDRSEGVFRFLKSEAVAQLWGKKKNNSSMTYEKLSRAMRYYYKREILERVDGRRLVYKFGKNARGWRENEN
How it was run: as §1

SPI1 = SPI1 (Homo sapiens, UniProt P17947 1-270); conditions: protein: recombinant; tags: N-terminal GST; dsDNA, one strand shown
How it was run: as §1

SPIB = SPIB (Homo sapiens, UniProt Q01892 1-262); conditions: protein: recombinant; tags: N-terminal GST; dsDNA, one strand shown
How it was run: as §1

ELK3 = target: T6, ELK3 (Homo sapiens, UniProt P41970 1-407); conditions: protein: recombinant; tags: N-terminal GST; dsDNA, one strand shown
T6 sequence: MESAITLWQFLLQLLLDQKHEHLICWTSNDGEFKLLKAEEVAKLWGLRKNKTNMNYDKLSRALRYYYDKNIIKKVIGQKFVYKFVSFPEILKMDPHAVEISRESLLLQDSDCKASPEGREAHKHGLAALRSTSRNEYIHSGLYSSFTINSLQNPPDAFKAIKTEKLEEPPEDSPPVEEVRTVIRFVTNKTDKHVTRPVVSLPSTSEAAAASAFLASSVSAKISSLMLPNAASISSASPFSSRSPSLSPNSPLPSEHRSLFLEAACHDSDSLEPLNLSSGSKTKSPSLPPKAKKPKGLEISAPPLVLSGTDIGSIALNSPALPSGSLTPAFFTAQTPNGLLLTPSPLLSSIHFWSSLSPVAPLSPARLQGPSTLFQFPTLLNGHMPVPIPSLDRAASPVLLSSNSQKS
How it was run: as §1

FEV = target: T7, FEV (Homo sapiens, UniProt Q99581 1-238); conditions: protein: recombinant; tags: N-terminal GST; dsDNA, one strand shown
T7 sequence: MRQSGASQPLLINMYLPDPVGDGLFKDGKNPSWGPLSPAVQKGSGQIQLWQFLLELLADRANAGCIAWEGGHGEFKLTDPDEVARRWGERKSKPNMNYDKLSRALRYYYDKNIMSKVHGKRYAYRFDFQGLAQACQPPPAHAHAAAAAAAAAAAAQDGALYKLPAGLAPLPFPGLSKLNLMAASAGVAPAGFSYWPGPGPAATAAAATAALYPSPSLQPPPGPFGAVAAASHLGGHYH
How it was run: as §1

ETV5 = ETV5 (Homo sapiens, UniProt P41161 1-510); conditions: protein: recombinant; tags: N-terminal GST; dsDNA, one strand shown
How it was run: as §1

HSF1 = HSF1 (Homo sapiens, UniProt Q00613 1-529); conditions: protein: recombinant; tags: N-terminal GST; chain copies: 3; dsDNA, one strand shown
How it was run: as §1

SPIC = target: T8, SPIC (Homo sapiens, UniProt Q8N5J4 1-248); conditions: protein: recombinant; tags: N-terminal GST; dsDNA, one strand shown
T8 sequence: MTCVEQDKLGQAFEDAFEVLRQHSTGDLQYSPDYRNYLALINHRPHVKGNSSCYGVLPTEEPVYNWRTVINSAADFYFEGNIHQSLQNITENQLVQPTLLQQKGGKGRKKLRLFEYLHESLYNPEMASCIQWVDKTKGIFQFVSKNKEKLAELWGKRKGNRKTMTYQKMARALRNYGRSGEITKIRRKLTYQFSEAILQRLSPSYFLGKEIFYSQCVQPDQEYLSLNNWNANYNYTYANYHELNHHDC
How it was run: as §1

ELF4 = ELF4 (Homo sapiens, UniProt Q99607 1-663); conditions: protein: recombinant; tags: N-terminal GST; dsDNA, one strand shown
How it was run: as §1

ELK4 = target: T9, ELK4 (Homo sapiens, UniProt P28324-2 1-405); conditions: protein: recombinant; tags: N-terminal GST; dsDNA, one strand shown
T9 sequence: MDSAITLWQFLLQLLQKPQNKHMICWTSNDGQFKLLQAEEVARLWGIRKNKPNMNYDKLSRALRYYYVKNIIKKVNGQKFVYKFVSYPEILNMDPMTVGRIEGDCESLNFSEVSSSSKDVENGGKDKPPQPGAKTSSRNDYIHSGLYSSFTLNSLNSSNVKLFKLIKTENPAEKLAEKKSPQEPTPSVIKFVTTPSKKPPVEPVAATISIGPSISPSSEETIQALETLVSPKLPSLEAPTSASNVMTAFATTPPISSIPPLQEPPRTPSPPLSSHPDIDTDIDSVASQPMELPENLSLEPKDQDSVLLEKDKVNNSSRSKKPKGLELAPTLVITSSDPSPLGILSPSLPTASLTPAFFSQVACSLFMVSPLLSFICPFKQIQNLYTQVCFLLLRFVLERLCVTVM
How it was run: as §1

ETV2 = target: T10, ETV2 (Homo sapiens, UniProt O00321 1-342); conditions: protein: recombinant; tags: N-terminal GST; dsDNA, one strand shown
T10 sequence: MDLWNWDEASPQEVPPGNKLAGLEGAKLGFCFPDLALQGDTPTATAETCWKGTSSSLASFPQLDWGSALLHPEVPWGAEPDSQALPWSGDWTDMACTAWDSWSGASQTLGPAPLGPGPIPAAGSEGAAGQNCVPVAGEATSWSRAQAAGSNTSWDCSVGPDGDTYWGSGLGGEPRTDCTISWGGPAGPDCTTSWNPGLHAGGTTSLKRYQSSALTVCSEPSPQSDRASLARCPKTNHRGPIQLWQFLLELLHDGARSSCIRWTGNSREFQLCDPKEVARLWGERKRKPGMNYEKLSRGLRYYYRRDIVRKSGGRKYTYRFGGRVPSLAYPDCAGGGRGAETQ
How it was run: as §1

ELF3 = target: T11, ELF3 (Homo sapiens, UniProt P78545 1-371); conditions: protein: recombinant; tags: N-terminal GST; dsDNA, one strand shown
T11 sequence: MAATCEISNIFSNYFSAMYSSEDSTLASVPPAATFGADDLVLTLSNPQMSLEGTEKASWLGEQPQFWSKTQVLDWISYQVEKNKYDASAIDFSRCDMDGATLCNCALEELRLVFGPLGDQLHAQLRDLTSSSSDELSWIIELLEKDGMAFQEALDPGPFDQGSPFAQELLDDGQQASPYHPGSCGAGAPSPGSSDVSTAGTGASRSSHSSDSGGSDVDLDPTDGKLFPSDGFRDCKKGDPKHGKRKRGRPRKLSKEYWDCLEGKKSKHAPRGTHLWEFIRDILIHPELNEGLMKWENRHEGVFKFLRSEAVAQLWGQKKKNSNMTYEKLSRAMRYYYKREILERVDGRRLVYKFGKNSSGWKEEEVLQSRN
How it was run: as §1

CRX = CRX (Homo sapiens, UniProt O43186 1-299); conditions: protein: recombinant; tags: N-terminal GST; dsDNA, one strand shown
How it was run: as §1

ETV1 = ETV1 (Homo sapiens, UniProt P50549 1-477); conditions: protein: recombinant; tags: N-terminal GST; dsDNA, one strand shown
How it was run: as §1

Chain of ELF4 (Q99607 whole entry): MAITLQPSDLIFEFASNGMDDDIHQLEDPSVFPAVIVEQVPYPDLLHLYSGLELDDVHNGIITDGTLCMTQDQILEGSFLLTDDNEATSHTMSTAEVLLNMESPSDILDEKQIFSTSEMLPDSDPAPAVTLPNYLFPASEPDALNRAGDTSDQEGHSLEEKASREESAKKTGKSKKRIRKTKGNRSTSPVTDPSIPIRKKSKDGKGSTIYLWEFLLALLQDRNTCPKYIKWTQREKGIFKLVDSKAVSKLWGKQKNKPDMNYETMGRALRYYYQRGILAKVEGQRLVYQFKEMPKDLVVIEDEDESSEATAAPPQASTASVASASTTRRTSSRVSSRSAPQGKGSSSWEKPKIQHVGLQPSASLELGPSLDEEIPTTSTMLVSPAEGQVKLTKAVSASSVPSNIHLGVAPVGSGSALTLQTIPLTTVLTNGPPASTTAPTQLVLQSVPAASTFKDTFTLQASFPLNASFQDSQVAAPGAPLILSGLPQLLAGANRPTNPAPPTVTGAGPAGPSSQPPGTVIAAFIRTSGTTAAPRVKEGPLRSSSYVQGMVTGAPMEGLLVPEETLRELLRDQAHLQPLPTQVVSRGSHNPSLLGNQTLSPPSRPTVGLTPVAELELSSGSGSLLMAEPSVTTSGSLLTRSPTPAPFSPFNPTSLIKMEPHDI
Chain of ETV1 (P50549 whole entry): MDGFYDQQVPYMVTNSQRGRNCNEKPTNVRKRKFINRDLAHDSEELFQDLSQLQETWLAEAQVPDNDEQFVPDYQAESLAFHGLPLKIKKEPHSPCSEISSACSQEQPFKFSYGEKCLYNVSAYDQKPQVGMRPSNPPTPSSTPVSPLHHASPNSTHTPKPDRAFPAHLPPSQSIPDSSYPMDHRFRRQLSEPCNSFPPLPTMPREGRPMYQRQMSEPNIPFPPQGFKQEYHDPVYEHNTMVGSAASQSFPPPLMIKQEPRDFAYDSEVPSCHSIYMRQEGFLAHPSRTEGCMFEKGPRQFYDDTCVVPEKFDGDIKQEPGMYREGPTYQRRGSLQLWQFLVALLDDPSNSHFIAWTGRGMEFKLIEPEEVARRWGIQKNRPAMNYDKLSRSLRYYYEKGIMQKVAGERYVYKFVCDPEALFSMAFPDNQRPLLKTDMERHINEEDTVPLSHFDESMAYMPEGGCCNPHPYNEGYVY
Chain of HSF1 (Q00613 whole entry): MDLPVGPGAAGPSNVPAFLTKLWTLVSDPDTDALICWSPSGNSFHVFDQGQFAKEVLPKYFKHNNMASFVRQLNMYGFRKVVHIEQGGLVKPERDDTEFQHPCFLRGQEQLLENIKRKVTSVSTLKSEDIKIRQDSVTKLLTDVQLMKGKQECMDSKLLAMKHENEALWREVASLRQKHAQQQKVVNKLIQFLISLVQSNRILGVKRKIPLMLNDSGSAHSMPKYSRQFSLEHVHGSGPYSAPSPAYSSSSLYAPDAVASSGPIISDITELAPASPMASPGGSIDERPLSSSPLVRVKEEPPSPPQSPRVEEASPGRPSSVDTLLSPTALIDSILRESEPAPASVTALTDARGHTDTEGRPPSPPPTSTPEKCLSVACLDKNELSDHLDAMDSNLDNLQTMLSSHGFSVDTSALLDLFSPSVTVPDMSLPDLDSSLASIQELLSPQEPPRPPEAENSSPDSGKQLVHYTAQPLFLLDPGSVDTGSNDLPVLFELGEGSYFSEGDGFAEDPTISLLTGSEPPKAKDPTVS
Chain of CRX (O43186 whole entry): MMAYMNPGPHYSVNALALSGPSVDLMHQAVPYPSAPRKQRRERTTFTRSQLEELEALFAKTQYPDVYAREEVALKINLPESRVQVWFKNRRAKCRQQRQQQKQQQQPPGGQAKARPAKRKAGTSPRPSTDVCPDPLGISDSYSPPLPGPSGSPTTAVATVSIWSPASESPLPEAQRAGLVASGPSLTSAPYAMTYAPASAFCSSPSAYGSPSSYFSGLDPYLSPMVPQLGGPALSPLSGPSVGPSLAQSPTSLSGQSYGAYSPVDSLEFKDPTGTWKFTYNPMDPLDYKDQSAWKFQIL
Chain of ETV5 (P41161 whole entry): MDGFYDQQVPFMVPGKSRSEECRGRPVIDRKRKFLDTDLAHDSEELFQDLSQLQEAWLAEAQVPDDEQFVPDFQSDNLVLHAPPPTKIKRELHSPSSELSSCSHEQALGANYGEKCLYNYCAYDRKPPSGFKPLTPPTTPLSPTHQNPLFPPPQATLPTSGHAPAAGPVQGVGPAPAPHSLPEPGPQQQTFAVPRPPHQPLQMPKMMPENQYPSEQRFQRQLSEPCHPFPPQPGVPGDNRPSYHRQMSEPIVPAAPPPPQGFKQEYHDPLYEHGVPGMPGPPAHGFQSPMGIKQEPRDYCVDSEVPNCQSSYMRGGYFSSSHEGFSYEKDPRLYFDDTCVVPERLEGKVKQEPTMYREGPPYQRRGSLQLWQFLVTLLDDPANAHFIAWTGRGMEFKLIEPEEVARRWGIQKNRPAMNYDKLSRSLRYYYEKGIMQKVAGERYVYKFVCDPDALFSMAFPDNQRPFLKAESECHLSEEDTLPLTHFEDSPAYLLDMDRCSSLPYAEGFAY
Chain of ELF1 (P32519 whole entry): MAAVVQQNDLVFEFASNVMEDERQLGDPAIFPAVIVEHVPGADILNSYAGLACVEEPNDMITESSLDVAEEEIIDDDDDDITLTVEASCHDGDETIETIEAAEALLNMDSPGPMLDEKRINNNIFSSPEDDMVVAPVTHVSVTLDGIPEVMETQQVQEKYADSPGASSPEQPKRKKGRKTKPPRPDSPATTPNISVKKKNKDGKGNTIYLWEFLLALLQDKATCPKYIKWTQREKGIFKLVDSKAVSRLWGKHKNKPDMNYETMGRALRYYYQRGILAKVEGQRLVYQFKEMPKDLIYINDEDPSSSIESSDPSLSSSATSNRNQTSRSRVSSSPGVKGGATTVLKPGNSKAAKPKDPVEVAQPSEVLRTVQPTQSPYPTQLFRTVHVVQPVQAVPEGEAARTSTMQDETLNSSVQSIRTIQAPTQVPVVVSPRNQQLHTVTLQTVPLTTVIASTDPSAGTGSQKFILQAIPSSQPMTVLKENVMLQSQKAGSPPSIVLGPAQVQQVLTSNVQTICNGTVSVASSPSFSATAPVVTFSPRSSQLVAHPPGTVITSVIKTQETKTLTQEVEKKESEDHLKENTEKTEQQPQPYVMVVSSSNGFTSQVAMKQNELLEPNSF
Chain of SPIB (Q01892 whole entry): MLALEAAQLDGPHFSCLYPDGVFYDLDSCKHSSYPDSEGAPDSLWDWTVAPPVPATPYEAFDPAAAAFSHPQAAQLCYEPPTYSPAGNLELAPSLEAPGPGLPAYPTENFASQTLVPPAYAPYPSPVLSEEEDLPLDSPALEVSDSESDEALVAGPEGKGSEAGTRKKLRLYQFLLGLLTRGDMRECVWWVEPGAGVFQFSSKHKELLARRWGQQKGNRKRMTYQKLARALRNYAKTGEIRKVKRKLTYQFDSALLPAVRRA

TATATG
binding signal (FLI1): 1.28 fold enrichment (6-mer frequency, TF over GST control)
binding signal (ELK1): 1.38 fold enrichment (6-mer frequency, TF over GST control)
binding signal (GABPA): 1.3 fold enrichment (6-mer frequency, TF over GST control)
binding signal (ERG): 1.36 fold enrichment (6-mer frequency, TF over GST control)
binding signal (ELF1): 1.43 fold enrichment (6-mer frequency, TF over GST control)
binding signal (EHF): 1.34 fold enrichment (6-mer frequency, TF over GST control)
binding signal (SPI1): 1.41 fold enrichment (6-mer frequency, TF over GST control)
binding signal (SPIB): 1.36 fold enrichment (6-mer frequency, TF over GST control)
binding signal (ELK3): 1.38 fold enrichment (6-mer frequency, TF over GST control)
binding signal (FEV): 1.33 fold enrichment (6-mer frequency, TF over GST control)
binding signal (ETV5): 1.34 fold enrichment (6-mer frequency, TF over GST control)
binding signal (HSF1): 1.28 fold enrichment (6-mer frequency, TF over GST control)
binding signal (SPIC): 1.47 fold enrichment (6-mer frequency, TF over GST control)
binding signal (ELF4): 1.31 fold enrichment (6-mer frequency, TF over GST control)
binding signal (ELK4): 1.65 fold enrichment (6-mer frequency, TF over GST control)
binding signal (ETV2): 1.25 fold enrichment (6-mer frequency, TF over GST control)
binding signal (ELF3): 1.46 fold enrichment (6-mer frequency, TF over GST control)
binding signal (CRX): 1.44 fold enrichment (6-mer frequency, TF over GST control)
binding signal (ETV1): 1.33 fold enrichment (6-mer frequency, TF over GST control)
